This note sets out measurements from PMC7862700, “An all-to-all approach to the identification of sequence-specific readers for epigenetic DNA modifications on cytosine”.

Experiment in all cases: DAPPL (digital affinity profiling via proximity ligation, sequencing); 10 mM Tris-HCl pH 7.5, 50 mM NaCl, 1 mM DTT, 4% glycerol, room temperature, 30 min; GST-TFs on glutathione beads, 16-mer random dsDNA library, 0.1% formaldehyde crosslink after washing; high values mean tight binding
The target of one assay is T1, FEV (Homo sapiens, UniProt Q99581 1-238).
T1 sequence: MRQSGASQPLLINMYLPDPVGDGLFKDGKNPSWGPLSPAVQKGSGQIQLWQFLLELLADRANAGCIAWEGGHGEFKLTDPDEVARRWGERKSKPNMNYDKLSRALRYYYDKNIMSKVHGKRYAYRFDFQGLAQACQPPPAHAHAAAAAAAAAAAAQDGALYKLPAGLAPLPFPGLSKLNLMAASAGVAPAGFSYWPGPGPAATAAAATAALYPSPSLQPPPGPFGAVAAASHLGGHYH
The conditions noted are these: protein: recombinant; tags: N-terminal GST; dsDNA, one strand shown. In outline: (§1)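 Beads coated with glutathione captured GST-fused human transcription factors that had been expressed in yeast, and the factors were then given DNA barcodes and pooled with a tag-only sample. The pools were incubated with 200 nmole of a random double-stranded 16-mer DNA library in Tris/NaCl/DTT/glycerol buffer for 30 min at room temperature, washed, crosslinked with 0.1% formaldehyde and proximity-ligated with BsaI/T4 ligase at 37 °C for 1 h. PCR amplification and Illumina NextSeq500 sequencing came last. Binding signal is each hexamer's read frequency for a factor divided by its frequency for the tag-only sample.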

For a further assay, the target named is ETV5 (Homo sapiens, UniProt P41161 1-510). Particulars: protein: recombinant; tags: N-terminal GST; dsDNA, one strand shown. The method, boiled down: as §1
The next assay concerns the target HSF1 (Homo sapiens, UniProt Q00613 1-529). The conditions noted are these: protein: recombinant; tags: N-terminal GST; chain copies: 3; dsDNA, one strand shown. In outline:
as §1

The target in a further assay is T2, SPIC (Homo sapiens, UniProt Q8N5J4 1-248).
T2 sequence: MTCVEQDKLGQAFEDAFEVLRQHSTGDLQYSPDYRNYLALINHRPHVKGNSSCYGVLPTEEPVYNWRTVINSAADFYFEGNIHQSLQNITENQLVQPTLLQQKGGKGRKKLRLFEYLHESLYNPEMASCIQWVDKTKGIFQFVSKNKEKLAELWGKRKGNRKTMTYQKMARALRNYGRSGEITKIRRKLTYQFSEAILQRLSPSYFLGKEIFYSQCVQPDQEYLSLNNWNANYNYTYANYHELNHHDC
Particulars: protein: recombinant; tags: N-terminal GST; dsDNA, one strand shown. The method, boiled down: as §1

Another assay deals with ELF4 (Homo sapiens, UniProt Q99607 1-663). The conditions noted are these: protein: recombinant; tags: N-terminal GST; dsDNA, one strand shown. The method, boiled down: as §1
For a further assay, the target named is T3, ELK4 (Homo sapiens, UniProt P28324-2 1-405).
T3 sequence: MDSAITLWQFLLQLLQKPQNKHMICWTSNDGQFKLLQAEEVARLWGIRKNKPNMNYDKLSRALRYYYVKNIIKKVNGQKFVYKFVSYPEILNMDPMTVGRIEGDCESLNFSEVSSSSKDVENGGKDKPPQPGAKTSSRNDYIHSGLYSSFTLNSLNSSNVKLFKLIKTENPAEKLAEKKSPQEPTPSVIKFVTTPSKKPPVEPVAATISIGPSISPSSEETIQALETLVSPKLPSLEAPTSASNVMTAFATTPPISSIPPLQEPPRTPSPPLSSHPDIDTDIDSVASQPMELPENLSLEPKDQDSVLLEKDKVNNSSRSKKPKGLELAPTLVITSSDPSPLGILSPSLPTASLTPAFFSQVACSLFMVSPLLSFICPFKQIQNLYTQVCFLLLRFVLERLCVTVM
The conditions noted are these: protein: recombinant; tags: N-terminal GST; dsDNA, one strand shown. The method, boiled down:
as §1

A further assay concerns the target T4, ETV2 (Homo sapiens, UniProt O00321 1-342).
T4 sequence: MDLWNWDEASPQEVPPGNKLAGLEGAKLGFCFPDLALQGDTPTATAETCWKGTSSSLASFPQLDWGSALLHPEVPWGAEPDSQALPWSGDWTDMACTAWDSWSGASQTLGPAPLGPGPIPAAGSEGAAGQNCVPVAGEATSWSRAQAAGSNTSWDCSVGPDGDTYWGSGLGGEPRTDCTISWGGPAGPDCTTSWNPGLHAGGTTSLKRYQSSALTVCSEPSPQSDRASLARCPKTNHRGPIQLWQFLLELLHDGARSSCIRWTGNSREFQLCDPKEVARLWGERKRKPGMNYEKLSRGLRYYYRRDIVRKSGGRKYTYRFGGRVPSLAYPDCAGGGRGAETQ
Particulars: protein: recombinant; tags: N-terminal GST; dsDNA, one strand shown. In outline:
as §1

For another assay, the target named is T5, ELF3 (Homo sapiens, UniProt P78545 1-371).
T5 sequence: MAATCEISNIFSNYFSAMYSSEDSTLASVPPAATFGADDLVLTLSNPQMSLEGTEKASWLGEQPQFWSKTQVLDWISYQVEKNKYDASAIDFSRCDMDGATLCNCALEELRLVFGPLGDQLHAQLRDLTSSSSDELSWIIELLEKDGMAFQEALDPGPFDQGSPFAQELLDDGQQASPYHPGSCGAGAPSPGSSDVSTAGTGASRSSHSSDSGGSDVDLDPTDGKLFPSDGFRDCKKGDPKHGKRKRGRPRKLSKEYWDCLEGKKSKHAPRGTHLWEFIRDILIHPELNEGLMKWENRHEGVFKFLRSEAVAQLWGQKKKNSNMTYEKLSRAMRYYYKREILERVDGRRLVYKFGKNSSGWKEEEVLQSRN
Particulars: protein: recombinant; tags: N-terminal GST; dsDNA, one strand shown. The method, boiled down:
as §1

Another assay addresses CRX (Homo sapiens, UniProt O43186 1-299). Particulars: protein: recombinant; tags: N-terminal GST; dsDNA, one strand shown. The method, boiled down: as §1
The target of a further assay is ETV1 (Homo sapiens, UniProt P50549 1-477). The conditions noted are these: protein: recombinant; tags: N-terminal GST; dsDNA, one strand shown. In outline: as §1
In a further assay the target is T6, ERF (Homo sapiens, UniProt P50548 1-548).
T6 sequence: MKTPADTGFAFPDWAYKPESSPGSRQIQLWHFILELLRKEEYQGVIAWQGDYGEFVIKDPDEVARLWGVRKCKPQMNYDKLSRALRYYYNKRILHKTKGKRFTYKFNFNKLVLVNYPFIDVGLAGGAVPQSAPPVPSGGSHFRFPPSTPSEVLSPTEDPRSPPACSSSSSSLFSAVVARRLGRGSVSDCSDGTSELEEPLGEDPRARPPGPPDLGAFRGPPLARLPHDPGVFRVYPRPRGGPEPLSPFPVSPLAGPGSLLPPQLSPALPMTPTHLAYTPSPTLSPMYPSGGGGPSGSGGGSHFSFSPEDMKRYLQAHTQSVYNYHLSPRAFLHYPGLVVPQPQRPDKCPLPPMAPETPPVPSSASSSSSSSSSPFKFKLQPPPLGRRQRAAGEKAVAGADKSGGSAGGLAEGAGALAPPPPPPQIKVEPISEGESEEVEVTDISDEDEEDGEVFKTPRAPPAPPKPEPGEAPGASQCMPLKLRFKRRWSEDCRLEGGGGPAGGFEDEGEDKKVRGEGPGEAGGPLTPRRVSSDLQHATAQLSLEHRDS
Particulars: protein: recombinant; tags: N-terminal GST; dsDNA, one strand shown. In outline: as §1

The next assay concerns the target T7, ETV3L (Homo sapiens, UniProt Q6ZN32 1-361).
T7 sequence: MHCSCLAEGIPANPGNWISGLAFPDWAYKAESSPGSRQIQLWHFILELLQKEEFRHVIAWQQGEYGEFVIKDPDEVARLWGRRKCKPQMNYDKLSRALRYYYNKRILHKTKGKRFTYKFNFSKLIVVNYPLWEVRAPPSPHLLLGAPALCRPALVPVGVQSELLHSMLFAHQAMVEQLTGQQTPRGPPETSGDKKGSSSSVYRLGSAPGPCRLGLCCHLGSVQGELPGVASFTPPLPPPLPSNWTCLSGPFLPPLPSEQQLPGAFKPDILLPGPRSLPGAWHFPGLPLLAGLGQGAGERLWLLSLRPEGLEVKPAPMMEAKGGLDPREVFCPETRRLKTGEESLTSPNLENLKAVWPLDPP
The conditions noted are these: protein: recombinant; tags: N-terminal GST; dsDNA, one strand shown. In outline: as §1

A further assay addresses T8, ETS2 (Homo sapiens, UniProt P15036 1-469).
T8 sequence: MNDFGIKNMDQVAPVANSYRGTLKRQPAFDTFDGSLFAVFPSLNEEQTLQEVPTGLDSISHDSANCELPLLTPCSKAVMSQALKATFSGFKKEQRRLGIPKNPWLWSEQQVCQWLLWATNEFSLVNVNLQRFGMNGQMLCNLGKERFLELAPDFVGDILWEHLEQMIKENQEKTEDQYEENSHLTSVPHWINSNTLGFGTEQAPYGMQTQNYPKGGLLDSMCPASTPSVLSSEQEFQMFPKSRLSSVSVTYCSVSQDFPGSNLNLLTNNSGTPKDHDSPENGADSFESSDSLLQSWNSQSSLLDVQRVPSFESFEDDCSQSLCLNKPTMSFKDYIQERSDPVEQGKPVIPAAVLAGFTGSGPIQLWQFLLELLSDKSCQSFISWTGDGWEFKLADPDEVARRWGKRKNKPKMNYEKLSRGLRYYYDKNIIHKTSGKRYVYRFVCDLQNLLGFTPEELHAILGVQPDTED
The conditions noted are these: protein: recombinant; tags: N-terminal GST; dsDNA, one strand shown. In outline: as §1

A further assay has as its target T9, SPDEF (Homo sapiens, UniProt O95238 1-335).
T9 sequence: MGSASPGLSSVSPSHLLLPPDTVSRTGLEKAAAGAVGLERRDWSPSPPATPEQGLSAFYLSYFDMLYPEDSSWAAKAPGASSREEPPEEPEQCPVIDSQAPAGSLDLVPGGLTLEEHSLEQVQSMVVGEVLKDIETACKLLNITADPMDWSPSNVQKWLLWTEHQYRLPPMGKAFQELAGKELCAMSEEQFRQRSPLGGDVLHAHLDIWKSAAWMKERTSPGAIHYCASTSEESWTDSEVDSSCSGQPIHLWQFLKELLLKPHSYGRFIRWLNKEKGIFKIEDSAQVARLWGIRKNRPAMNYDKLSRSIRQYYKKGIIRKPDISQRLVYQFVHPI
The conditions noted are these: protein: recombinant; tags: N-terminal GST; dsDNA, one strand shown. In outline: as §1

In the next assay the target is T10, ETV7 (Homo sapiens, UniProt Q9Y603 1-341).
T10 sequence: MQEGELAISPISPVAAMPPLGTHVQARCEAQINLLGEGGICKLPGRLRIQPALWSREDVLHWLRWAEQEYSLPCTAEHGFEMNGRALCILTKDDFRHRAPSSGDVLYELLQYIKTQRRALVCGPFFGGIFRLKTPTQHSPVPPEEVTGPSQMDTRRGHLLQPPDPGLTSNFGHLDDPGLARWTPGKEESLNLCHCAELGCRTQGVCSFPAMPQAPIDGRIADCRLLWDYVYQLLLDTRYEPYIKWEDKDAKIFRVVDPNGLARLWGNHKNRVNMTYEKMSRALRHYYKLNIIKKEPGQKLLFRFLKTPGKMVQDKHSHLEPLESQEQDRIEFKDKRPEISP
Particulars: protein: recombinant; tags: N-terminal GST; dsDNA, one strand shown. The method, boiled down:
as §1

Another assay deals with T11, ELF5 (Homo sapiens, UniProt Q9UKW6-2 1-255).
T11 sequence: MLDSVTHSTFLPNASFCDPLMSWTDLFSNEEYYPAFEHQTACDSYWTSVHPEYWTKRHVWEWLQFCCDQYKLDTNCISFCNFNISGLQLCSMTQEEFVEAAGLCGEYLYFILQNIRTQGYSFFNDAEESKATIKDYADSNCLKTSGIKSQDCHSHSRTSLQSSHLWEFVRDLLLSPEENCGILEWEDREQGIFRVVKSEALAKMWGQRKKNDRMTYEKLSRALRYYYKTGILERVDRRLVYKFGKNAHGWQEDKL
Particulars: protein: recombinant; tags: N-terminal GST; dsDNA, one strand shown. In outline:
as §1

For a further assay, the target named is T12, ETV3 (Homo sapiens, UniProt P41162-2 1-143).
T12 sequence: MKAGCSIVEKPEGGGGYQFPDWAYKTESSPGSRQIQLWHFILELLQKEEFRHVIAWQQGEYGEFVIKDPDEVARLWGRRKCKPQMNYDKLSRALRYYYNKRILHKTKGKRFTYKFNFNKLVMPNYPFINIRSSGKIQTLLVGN
The conditions noted are these: protein: recombinant; tags: N-terminal GST; dsDNA, one strand shown. The method, boiled down:
as §1

In another assay the target is ETV6 (Homo sapiens, UniProt P41212 1-452). The conditions noted are these: protein: recombinant; tags: N-terminal GST; dsDNA, one strand shown. The method, boiled down:
as §1

CRX, sequence (O43186 whole entry): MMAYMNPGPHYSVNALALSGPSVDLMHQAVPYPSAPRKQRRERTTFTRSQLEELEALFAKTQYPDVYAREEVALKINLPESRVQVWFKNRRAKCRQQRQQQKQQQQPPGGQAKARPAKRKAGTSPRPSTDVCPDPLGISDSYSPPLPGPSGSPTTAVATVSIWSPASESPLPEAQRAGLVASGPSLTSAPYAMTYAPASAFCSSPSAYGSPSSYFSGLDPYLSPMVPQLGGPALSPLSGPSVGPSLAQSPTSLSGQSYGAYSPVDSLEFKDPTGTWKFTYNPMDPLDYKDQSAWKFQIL
ELF4, sequence (Q99607 whole entry): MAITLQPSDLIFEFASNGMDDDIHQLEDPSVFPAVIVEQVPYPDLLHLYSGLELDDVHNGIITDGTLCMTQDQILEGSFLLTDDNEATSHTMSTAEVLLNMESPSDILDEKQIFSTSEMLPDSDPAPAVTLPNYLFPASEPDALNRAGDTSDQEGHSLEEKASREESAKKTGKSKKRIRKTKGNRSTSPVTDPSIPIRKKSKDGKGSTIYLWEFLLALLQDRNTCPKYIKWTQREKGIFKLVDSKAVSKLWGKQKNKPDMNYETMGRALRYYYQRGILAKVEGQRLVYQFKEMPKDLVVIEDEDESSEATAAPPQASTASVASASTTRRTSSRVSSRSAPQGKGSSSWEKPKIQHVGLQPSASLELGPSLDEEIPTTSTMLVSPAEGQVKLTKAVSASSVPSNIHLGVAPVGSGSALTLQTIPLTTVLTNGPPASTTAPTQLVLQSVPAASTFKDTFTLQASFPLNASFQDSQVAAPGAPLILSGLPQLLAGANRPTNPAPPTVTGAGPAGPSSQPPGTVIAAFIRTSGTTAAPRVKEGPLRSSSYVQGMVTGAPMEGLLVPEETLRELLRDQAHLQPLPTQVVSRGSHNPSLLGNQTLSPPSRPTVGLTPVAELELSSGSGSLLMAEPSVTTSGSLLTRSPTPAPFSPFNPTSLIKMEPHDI
ETV1, sequence (P50549 whole entry): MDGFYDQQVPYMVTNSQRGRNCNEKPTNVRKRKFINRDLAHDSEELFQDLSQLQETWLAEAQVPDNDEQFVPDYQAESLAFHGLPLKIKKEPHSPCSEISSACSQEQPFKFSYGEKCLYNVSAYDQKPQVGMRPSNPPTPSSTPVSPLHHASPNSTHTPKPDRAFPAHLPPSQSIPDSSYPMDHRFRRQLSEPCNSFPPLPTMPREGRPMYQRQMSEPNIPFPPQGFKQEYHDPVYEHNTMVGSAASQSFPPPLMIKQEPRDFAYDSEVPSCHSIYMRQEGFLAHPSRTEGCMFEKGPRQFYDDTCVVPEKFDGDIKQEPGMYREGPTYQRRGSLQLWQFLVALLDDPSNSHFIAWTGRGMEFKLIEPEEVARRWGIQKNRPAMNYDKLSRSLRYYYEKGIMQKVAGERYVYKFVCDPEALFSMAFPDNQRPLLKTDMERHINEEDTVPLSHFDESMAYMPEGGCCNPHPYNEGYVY
ETV5, sequence (P41161 whole entry): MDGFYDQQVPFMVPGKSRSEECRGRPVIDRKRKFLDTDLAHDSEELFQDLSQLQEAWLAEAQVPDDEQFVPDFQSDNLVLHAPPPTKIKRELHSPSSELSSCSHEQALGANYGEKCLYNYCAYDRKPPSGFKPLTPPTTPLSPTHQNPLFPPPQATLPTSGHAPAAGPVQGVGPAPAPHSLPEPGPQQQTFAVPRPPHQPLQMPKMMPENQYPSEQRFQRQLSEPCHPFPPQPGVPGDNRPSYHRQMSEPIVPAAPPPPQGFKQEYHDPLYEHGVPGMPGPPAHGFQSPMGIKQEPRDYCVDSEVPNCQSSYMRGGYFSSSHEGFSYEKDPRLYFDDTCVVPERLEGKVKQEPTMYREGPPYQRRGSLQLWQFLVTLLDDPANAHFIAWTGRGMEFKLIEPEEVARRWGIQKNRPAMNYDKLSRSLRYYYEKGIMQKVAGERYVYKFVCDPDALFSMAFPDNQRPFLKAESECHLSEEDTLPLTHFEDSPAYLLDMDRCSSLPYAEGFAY
ETV6, sequence (P41212 whole entry): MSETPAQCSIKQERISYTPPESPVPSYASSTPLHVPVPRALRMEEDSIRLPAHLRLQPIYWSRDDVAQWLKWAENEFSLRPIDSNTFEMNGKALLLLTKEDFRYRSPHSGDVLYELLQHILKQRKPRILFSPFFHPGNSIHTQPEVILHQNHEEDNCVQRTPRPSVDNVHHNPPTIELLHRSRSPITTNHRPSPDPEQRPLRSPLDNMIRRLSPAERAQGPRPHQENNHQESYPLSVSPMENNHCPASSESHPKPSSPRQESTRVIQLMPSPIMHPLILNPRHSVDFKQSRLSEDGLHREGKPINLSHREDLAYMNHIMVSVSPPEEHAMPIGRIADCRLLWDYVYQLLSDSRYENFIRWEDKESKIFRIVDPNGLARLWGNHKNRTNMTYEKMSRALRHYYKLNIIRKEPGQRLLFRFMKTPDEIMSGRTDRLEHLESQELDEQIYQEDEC
HSF1, sequence (Q00613 whole entry): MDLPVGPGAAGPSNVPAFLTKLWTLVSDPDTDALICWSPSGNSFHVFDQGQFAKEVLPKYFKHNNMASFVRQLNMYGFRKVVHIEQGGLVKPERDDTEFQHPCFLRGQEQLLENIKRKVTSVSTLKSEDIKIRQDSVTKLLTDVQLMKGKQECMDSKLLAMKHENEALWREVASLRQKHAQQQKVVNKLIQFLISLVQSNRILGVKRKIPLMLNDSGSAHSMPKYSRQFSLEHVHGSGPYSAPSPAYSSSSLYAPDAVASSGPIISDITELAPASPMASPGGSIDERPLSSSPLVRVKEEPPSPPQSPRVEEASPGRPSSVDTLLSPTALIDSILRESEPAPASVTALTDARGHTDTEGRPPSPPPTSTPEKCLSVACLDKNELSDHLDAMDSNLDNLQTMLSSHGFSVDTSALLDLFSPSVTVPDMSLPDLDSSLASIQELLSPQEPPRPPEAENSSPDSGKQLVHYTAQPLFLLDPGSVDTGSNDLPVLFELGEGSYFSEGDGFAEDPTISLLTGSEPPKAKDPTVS

On to CTTATC, for which the binding signal was 1.2 fold enrichment (6-mer frequency, TF over GST control) with FEV; 1.13 fold enrichment (6-mer frequency, TF over GST control) with ETV5; 1.6 fold enrichment (6-mer frequency, TF over GST control) with HSF1; 1.34 fold enrichment (6-mer frequency, TF over GST control) with SPIC; 1.12 fold enrichment (6-mer frequency, TF over GST control) with ELF4; 1.18 fold enrichment (6-mer frequency, TF over GST control) with ELK4. In addition, the binding signal is 1.03 fold enrichment (6-mer frequency, TF over GST control) with ETV2; 1.14 fold enrichment (6-mer frequency, TF over GST control) with ELF3; 2.44 fold enrichment (6-mer frequency, TF over GST control) with CRX; 1.18 fold enrichment (6-mer frequency, TF over GST control) with ETV1; 1.12 fold enrichment (6-mer frequency, TF over GST control) with ERF; 1.22 fold enrichment (6-mer frequency, TF over GST control) in the assay with ETV3L. For the same sequence, the binding signal with ETS2 was 1.12 fold enrichment (6-mer frequency, TF over GST control); with SPDEF it was 1.23 fold enrichment (6-mer frequency, TF over GST control); with ETV7 it was 1.1 fold enrichment (6-mer frequency, TF over GST control); in the assay with ELF5, 1.17 fold enrichment (6-mer frequency, TF over GST control); with ETV3 it was 1.15 fold enrichment (6-mer frequency, TF over GST control); with ETV6 it was 1.1 fold enrichment (6-mer frequency, TF over GST control).
